Results filed as inconclusive are left out. Activity calls are given as the source filed them.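 The calls were made as follows, unless noted: active = viability loss from added drug above about 55%, and viability with drug at most 40%, in both replicates (limit read from the data, passing the limit was not always enough); inconclusive = both conditions met in only one replicate; inactive = neither replicate meets both conditions.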
Legend:
[1] = reducers of endogenous Her2 protein level, primary screen, SKBR3 breast tumor cells, AlphaScreen, ATP viability (AID 461;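 active = Her2 level under about 52% in both replicate screens, with viability over 70% of control, limit read from the data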;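 as to Her2 level: lower value means less Her2 protein in the cells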;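 as to viability: percent of carrier control wells set as 100% viability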); conditions: 18-24 h, measured here: SKBR3 viability, ATP luminescence, at 10 µM
[2] = biological target: Receptor tyrosine-protein kinase erbB-2 (Homo sapiens) (UniProt P04626); experiment: as above; conditions: 18-24 h, at 10 µM, stronger effect = lower value
[3] = SK-BR-3 cell growth inhibitors, pilot screen, 24 h, human (AID 572;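 active = viability at or below 10% of carrier control in both of two separate runs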;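 also: compound exposure lasted between 18 and 24 h rather than exactly 24 h; 100% = carrier-treated control wells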); conditions: SK-BR-3 viability, CellTiter-Glo luminescence, at 10 µM, stronger effect = lower value
[4] = HUVEC growth inhibition – cell-based, human, primary screen (AID 575;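 active = viability at or below 30% in both replicate assays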;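 also: 100% = median of untreated cell wells with 0.1% DMSO on each plate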); conditions: HUVEC proliferation, CellTiter-Glo luminescence, 72 h; at 10 µM; stronger effect = lower value
[5] = growth inhibitors of H69AR lung tumor, primary screen, human, duplicate replicates (AID 580;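 active = viability at or under a set limit in both replicates, limit being median viability minus 3 SD, cut at about 48% in these data, passing the limit was not always enough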;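 also: 100% = mean luminescence of untreated wells and 0% = no signal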); conditions: H69AR lung tumor cells viability, ATP luminescence, 72 h; at 10 µM; stronger effect = lower value
[6] = reversal of MRP1-mediated doxorubicin resistance, pilot screen, H69AR cells, doxorubicin co-treatment (AID 601); conditions: CellTiter-Glo, 72 h, at 10 µM; for differential viability (reversal): stronger effect = higher value
[7] = 384-well plate pilot, post-Golgi transport modulator project, inhibition of yeast transport mutant growth (AID 636; in the data active = inhibition above about 31%); conditions: absorbance 615 nm, about 18 h, stronger effect = higher value
[8] = growth suppression of yeast trafficking mutant, preliminary HTS, modulators of trafficking downstream of Golgi apparatus project, 1536-format plate, OD 615 nm (AID 637; in the data active = inhibition above about 30%); conditions: yeast transport mutant growth, absorbance 615 nm, 18 h; stronger effect = higher value
[9] = OD615 S. cerevisiae growth inhibition, permissive medium, pilot counter-assay, permissive growth control for S. cerevisiae lifespan shortening project (AID 705;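 active = growth inhibition above 25% in both replicates, a cutoff set 3 SD above the mean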); conditions: OD615, 24 h, at 10 µM, stronger effect = higher value
[10] = Restrictive medium S. cerevisiae growth inhibition, OD615, pilot screen of yeast lifespan reduction project, restrictive growth control (AID 706;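 active = growth inhibition above a set limit, 3 SD over mean compound inhibition, in both replicates, cut at about 43% in these data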;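 also: modified DeaD lifespan yeast strain shifted to restrictive glucose medium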); conditions: OD615, 48 h, at 10 µM, stronger effect = higher value
[11] = viability gain of MRP-1-high H69AR cells under doxorubicin, pilot screen, MRP-1 activator project, CellTiter-Glo, duplicate (AID 807;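 active = viability increase at or above a cutoff of the median across tested compounds plus 3 SD, cut at about 8.5% in these data, passing the limit was not always enough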;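 also: compound pretreatment 18-22 h then 72 h combined with doxorubicin; 0% = doxorubicin alone and 100% = vehicle without doxorubicin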); conditions: H69AR viability with doxorubicin, CellTiter-Glo luminescence; at 10 µM; stronger effect = higher value
[12] = growth suppression of beta-catenin knockout HCT116, pilot screen, human colon tumor cells (AID 823;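 active = cell viability at or below a set limit in both duplicate runs, the limit being the all-compound median minus 4 SD, cut at about 23% in these data, passing the limit was not always enough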;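 also: 0% = wells killed by 20 µM Hyamine and 100% = untreated DMSO cell wells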); conditions: CellTiter-Glo, 60 h, at 10 µM, stronger effect = lower value
[13] = growth suppression of PTEN-deleted HCT116, pilot screen, cell-based, HCT116 clonal line, CellTiter-Glo (AID 824;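 active = viability at or below 27.92% in each of two runs, the all-compound median minus 4 SD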;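 also: 0% = 20 µM Hyamine control and 100% = vehicle cell control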); conditions: 60 h, at 10 µM, stronger effect = lower value
[14] = inhibitors of the yeast RAM network, pilot screen, dse1pr::URA3 reporter, 5-FOA selection (AID 869;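 active = inhibition over a set limit, the all-compound mean plus 3 SD, in both replicate runs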;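 also: 0% = DMSO wells with no growth and 100% = 10 µM 1-NA-PP1 with full growth; RAM network block rescues cells from 5-FOA so hits raise OD615 growth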); conditions: S. cerevisiae dse1pr::URA3 5-FOA growth, OD615, 2 d; at 10 µM; stronger effect = higher value; strain carries analog-sensitive mutant Cbk1 kinase
[15] = RAM signaling pathway blockade in yeast – S. cerevisiae, Pdr1DBD-CYC8 efflux-inhibited sensitized strain, primary screen (AID 1298;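 active = RAM network inhibition above 8.4% in each of two replicates, 3 SD over the compound average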;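 also: 0% = DMSO untreated cells without growth and 100% = 10 µM 1-NA-PP1 full growth; higher means more yeast growth rescued from 5-FOA killing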); conditions: S. cerevisiae cbk1-as DSE1-URA3 strain, 5-FOA growth OD615, 2 d; at 50 µM; stronger effect = higher value
[16] = H69AR cells + 2 uM doxorubicin, measured here: viability with 2 uM doxorubicin, stronger effect = lower value
[17] = H69AR cells, compound alone cytotoxicity

Sequence of Receptor tyrosine-protein kinase erbB-2 (Homo sapiens) (P04626 whole entry, looked up): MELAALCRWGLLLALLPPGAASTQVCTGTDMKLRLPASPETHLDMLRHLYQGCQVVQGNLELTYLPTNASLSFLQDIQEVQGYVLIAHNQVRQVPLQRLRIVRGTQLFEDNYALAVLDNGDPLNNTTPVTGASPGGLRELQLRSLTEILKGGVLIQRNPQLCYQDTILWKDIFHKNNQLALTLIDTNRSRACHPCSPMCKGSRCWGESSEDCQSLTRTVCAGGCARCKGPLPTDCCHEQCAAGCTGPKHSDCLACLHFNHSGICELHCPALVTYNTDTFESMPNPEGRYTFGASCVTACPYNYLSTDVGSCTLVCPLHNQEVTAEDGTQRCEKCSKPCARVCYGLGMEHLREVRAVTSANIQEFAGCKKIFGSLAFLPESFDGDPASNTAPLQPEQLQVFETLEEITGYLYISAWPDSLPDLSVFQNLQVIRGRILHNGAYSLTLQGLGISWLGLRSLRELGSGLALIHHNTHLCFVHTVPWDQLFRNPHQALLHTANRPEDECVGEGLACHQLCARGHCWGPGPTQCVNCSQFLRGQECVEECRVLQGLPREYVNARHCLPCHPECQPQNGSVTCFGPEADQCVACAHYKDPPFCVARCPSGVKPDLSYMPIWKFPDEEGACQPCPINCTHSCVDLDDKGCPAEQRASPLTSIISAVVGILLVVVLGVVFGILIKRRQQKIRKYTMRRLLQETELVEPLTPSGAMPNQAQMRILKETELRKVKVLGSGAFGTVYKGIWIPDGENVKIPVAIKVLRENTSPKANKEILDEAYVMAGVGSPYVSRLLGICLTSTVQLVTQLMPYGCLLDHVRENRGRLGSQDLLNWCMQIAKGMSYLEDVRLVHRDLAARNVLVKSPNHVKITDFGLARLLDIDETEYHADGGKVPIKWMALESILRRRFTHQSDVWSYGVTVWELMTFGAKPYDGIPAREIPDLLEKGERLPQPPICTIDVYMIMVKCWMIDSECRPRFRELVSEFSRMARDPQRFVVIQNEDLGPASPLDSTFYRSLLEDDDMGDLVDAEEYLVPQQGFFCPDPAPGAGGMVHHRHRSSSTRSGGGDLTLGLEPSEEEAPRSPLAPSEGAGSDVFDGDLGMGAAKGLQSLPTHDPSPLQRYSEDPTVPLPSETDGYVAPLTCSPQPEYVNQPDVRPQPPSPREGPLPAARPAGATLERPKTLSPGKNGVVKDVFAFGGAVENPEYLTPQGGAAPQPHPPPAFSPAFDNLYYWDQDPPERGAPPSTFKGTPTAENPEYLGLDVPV

SMILES	viability [1]	Her2 level [2]	viability [3]	viability [4]	viability [5]	differential viability (reversal) ([6]; H69AR cells + 2 uM doxorubicin)	viability [6, 16]	viability [6, 17]	inhibition [7]	inhibition [8]	growth inhibition [9]	growth inhibition [10]	viability increase [11]	viability [12]	viability [13]	inhibition [14]	RAM network inhibition [15]
COC(=O)CCCCC(=O)C1C(=O)CC(C)(C)C(C(=O)OC)C1=O (stereo not given)	91.5%	118% (inactive)	91.5% (inactive)	91.2% (inactive)	91.7% (inactive)	-3.76% (inactive)	95.5%	91.7%	2.08% (inactive)	-8% (inactive)	-15.7% (inactive)	-6.2% (inactive)	-1.69% (inactive)	94.4% (inactive)	93.6% (inactive)	1.31% (inactive)	-0.78% (inactive)
CCOC(=O)N1CCN(c2cc(=O)n(-c3cccc(Br)c3)c(=O)[nH]2)CC1	99.5%	108% (inactive)	99.5% (inactive)	94.4% (inactive)	103% (inactive)	17.2% (inactive)	85.5%	103%	-3.2% (inactive)	-1.8% (inactive)	-9.72% (inactive)	-24.3% (inactive)	-2.79% (inactive)	108% (inactive)	93.5% (inactive)	3.14% (inactive)	3.07% (inactive)
CCOc1ccc(S(=O)(=O)N2CCN(c3ccc(C)cc3C)CC2)cc1	98.5%	114% (inactive)	98.5% (inactive)	90.1% (inactive)	90.1% (inactive)	-14.9% (inactive)	105%	90.1%	-5.07% (inactive)	-4.67% (inactive)	7.69% (inactive)	5.65% (inactive)	-0.07% (inactive)	65.6% (inactive)	83.5% (inactive)	2.64% (inactive)	6.67% (inactive)
COC(=O)c1ccc(NC(=O)CN2CCCC2)cc1	107%	97.5% (inactive)	107% (inactive)	104% (inactive)	99.9% (inactive)	0.64% (inactive)	99.2%	99.9%	-2% (inactive)	-1.13% (inactive)	-4.15% (inactive)	-3.12% (inactive)	-0.69% (inactive)	98% (inactive)	102% (inactive)	0.115% (inactive)	0.47% (inactive)
CSc1nc2c(c(=O)n1C)SC(C)C2 (stereo not given)	97%	92.5% (inactive)	97% (inactive)	103% (inactive)	90.8% (inactive)	-4.56% (inactive)	95.4%	90.8%	-5.87% (inactive)	-1.67% (inactive)	-6.38% (inactive)	-10.4% (inactive)	-2.62% (inactive)	103% (inactive)	93.5% (inactive)	1.56% (inactive)	5.01% (inactive)
CCN(CC)c1ccc(NC(=O)c2nc3nc(C)cc(C(F)F)n3n2)cc1	122%	102% (inactive)	122% (inactive)	81.6% (inactive)	84.4% (inactive)	6.97% (inactive)	77.4%	84.4%	-3.6% (inactive)	6.72% (inactive)	-8.26% (inactive)	-10.5% (inactive)	0.23% (inactive)	95.2% (inactive)	88% (inactive)	0.83% (inactive)	1.16% (inactive)
CC(C)OC(=O)c1ccc(OC(=O)c2cccnc2)cc1	91.5%	100% (inactive)	91.5% (inactive)	102% (inactive)	106% (inactive)	11.3% (inactive)	94.6%	106%	3.65% (inactive)	-3.44% (inactive)	2.51% (inactive)	12.6% (inactive)	-2.98% (inactive)	92.9% (inactive)	91.3% (inactive)	2.02% (inactive)	2.34% (inactive)
Cc1nnc(SCC(=O)Nc2sc3c(c2C#N)CCCC3)[nH]c1=O	95.5%	91.5% (inactive)	95.5% (inactive)	88.3% (inactive)	102% (inactive)	4.41% (inactive)	97.4%	102%	-3.38% (inactive)	-4.83% (inactive)	1.05% (inactive)	10.9% (inactive)	-2.28% (inactive)	103% (inactive)	101% (inactive)	0.455% (inactive)	3.34% (inactive)
CN1CCN(Cc2nc3c(c(=O)[nH]c(=O)n3C)n2CCc2ccccc2)CC1	82%	96% (inactive)	82% (inactive)	91.2% (inactive)	93% (inactive)	-4.29% (inactive)	97.2%	93%	-6% (inactive)	-5% (inactive)	-4.41% (inactive)	1.98% (inactive)	-4.22% (inactive)	92% (inactive)	93.5% (inactive)	0.565% (inactive)	1.56% (inactive)
CCOC(=O)Cc1ccc(NS(=O)(=O)c2ccc(SC)cc2)cc1	89%	88% (inactive)	89% (inactive)	67.9% (inactive)	86.7% (inactive)	3.83% (inactive)	82.8%	86.7%	-5.54% (inactive)	-5.08% (inactive)	6.06% (inactive)	-1.98% (inactive)	-4.85% (inactive)	94.4% (inactive)	88.1% (inactive)	0.825% (inactive)	2.83% (inactive)

Reference: PubChem BioAssay
